Screen size: about 97,000 compounds; about 210 (0.22%) were called active. The full list was thinned out, with actives kept by preference. A number with no mark means an inactive call. Cut-off read from the data, not from the text of the source: active = inhibition above about 45%; inactive = the rest.

A word on the inhibition: it is the drop in the measured response relative to a control, in per cent.

The target of this experiment is Sphingosine 1-phosphate receptor 2 (Homo sapiens) (UniProt O95136). Kind of experiment: human S1P2 receptor antagonists, primary screen, cell-based (AID 736).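 Note: CRE beta-lactamase reporter cells expressing human S1P2 stimulated with S1P; 0% = agonist at EC80 alone and 100% = agonist plus reference antagonist.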 The note with it: cell-based S1P2 antagonist assay, at 5 µM, stronger effect = higher value.
Chain of Sphingosine 1-phosphate receptor 2 (Homo sapiens) (O95136 whole entry, looked up): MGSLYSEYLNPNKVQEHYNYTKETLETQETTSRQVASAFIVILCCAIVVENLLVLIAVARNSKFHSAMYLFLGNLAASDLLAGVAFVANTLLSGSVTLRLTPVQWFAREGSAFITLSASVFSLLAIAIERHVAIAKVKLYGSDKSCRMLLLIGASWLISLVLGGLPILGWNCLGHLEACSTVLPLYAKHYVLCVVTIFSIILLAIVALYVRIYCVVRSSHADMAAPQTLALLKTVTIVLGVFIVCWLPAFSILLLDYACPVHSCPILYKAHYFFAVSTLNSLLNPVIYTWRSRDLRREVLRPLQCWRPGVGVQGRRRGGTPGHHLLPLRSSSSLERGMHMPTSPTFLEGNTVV
In the case of `COc1cccc(/C=N\Nc2nncc(-c3ccccc3)n2)c1`, the inhibition is 20.6%. The same measure for `O=C(CCCN1C(=O)c2cccc3cccc(c23)C1=O)N1CCN(Cc2ccc3c(c2)OCO3)CC1`: 13.4%; for `O=C(Nc1ccc2ccccc2c1)Nc1ccc2snnc2c1`: -5.16%. To `Cc1cc(-c2ccc(/C=N/n3cnnc3)o2)c([N+](=O)[O-])cc1C` belongs 1.7%; to `Cn1c(NN)nc2sc3c(c2c1=O)CCC3`, -7.52%. `O=C(COc1ccc(Cl)cc1)NCCSc1ccccc1`: the inhibition was -5.9%. Take `Cc1onc(-c2ccccc2Cl)c1C(=O)OCC(=O)c1ccccc1`: the inhibition was -10%. The same measure for `CC(C)CC(=O)N1CCC(O)(CS(=O)(=O)Cc2ccccc2)CC1`: 5.12%; for `Cc1cc(C)cc(OCC(=O)NNC(=O)c2cc3ccccc3oc2=O)c1`: -16.6%; for `CC(=O)Nc1cc(C(=O)O)ccc1S(=O)(=O)c1ccc(Cl)cc1`: 3.81%. To `COc1ccc(Cc2nnc(SC)[nH]c2=O)cc1` belongs -19.6%; to `CN(C)c1ccc(NC(=S)N(CCc2ccccc2)C2CC(=O)N(c3c(Cl)cccc3Cl)C2=O)cc1` (centres undefined), 14.5%; to `O=C(Nc1cccc(-c2nc3ncccc3o2)c1)c1ccco1`, -19.4%.

As for `COc1ccc(C2C(C(C)=O)=C(O)C(=O)N2Cc2cccnc2)cc1` (centres undefined), the inhibition is 5.26%. The same measure for `Clc1ccc(Cl)c(Oc2ccc(Oc3nc(Cl)ccc3Cl)cc2)n1`: -3.25%. The same measure for `FC(F)(F)c1cccc(NC(=S)Nc2cccc(Cl)c2)c1`: -0.66%.

For `COc1ccc(Cl)cc1NC(=O)CN(C)C(=O)CNC(=O)C12CC3CC(CC(C3)C1)C2`, the inhibition is -3.56%. The same measure for `O=C(Cc1ccc(-n2c(=O)c3sccc3n(Cc3ccc(F)cc3)c2=O)cc1)NCc1ccco1`: 14.3%; for `CC(C)(C)n1nnnc1C(c1ccc(F)cc1)N1CCN(Cc2ccc3c(c2)OCO3)CC1` (centres undefined): 9.67%. To `COc1ccc(-c2noc(CSc3ccc(C)cc3)n2)cc1` belongs 8.11%; to `CCn1c2ccccc2c2cc(NC(=S)N3CCOCC3)ccc21`, 7.28%; to `O=C(NC(Nc1nc2ccc([N+](=O)[O-])cc2s1)(C(F)(F)F)C(F)(F)F)c1ccccc1`, 97.3% (active). To `O=C(NCCN1CCN(Cc2ccccc2)CC1)c1cc2c(=O)[nH]c3ccccc3c2s1` belongs -27.2%. Take `O=C(CSc1ncn[nH]1)Nc1ccnc2ccccc12`: the inhibition is 2.49%. The same measure for `C=CCO/N=C(\C)c1c(O)c(C)c(-c2ccccc2)n(-c2ccccc2)c1=O`: 1.26%; for `CCN(CC)C(=O)CSc1nnc(CNc2ccc(F)cc2)n1Cc1ccco1`: -21.8%; for `O=C(/C=C/Sc1ncn[nH]1)c1ccc(Cl)cc1`: 59.7% (active). For the compound `CCn1c(CNC(=O)c2ccccc2)nnc1SCC(=O)N1CCN(c2ccccc2)CC1`, the inhibition is 2.56%.

For `Cc1ccc(-c2ccnc3nc(Sc4ncc(C(F)(F)F)cc4Cl)nn23)cc1`, the inhibition is -3.44%.

The record behind these values is PubChem BioAssay AID736 (The Scripps Research Institute Molecular Screening Center, 2007).
